HP1b binding inh: HTS for Inhibitors of HP1-beta Chromodomain Interactions with Methylated Histone Tails; AlphaScreen HP1-beta / biotin-H3K9me3 peptide binding; Potency, µM (titrated, usually from 114 µM), for inactives: top-dose activity change, negative = inhibition, usual class: inhibitors; actives 0.56% (n = 390,000); AID 540317, 2011; also: nearly all actives have a fitted effect of over 70% in size
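AlphaScreen: HP1-beta (50 nM) preformed 30 min with biotin-H3(1-18)K9me3 peptide (50 nM) in PBS pH 7.4, 0.01% Tween-20. Compound added for 30 min at RT, then streptavidin donor/nickel chelate acceptor beads (10 ug/mL) for 30 min.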
JMJD2A Tudor: qHTS Assay for Inhibitors of JMJD2A-Tudor Domain; AID 504339, 2011; Lysine-specific demethylase 4A (Homo sapiens), O75164; AlphaScreen JMJD2A-Tudor / H3K4me3 peptide binding; actives 4.4% (n = 390,000); Potency, µM (highest dose often 114 µM), without a hit: at the top dose activity change, negative = inhibition, hits mostly inhibitors; also: % is scaled to controls: 0 for no effect and ±100 for the full control effect; nearly all actives have a fitted effect of over 50% in size
G9a block: qHTS Assay for Inhibitors of Histone Lysine Methyltransferase G9a. actives 8.8% (n = 350,000). AID 504332, 2011. Potency, µM (series often up to 102 µM), inactives show at the top dose activity, negative = inhibition, most hits filed as inhibitors. G9a H3K9 monomethylation, AlphaScreen, 2 h; also: % is scaled to controls: 0 for no effect and ±100 for the full control effect; nearly all actives have a fitted effect of over 75% in size
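G9a (20 nM) was preincubated 15 min with compound, then reacted 2 h at room temperature with 500 nM biotin-H3K9 peptide and 20 µM SAM. Monomethyl-H3K9 detected by AlphaScreen using anti-H3K9me1 antibody.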
BAZ2B block: qHTS Assay for Inhibitors of BAZ2B. AID 504333, 2011. Bromodomain adjacent to zinc finger domain protein 2B (Homo sapiens), Q9UIF8. Potency, µM (doses to about 114 µM), inactives show at the top dose activity change, negative = inhibition, most hits filed as inhibitors. actives 4.4% (n = 360,000). AlphaScreen BAZ2B-H3K14Ac peptide displacement; also: % is scaled to controls: 0 for no effect and ±100 for the full control effect; nearly all actives have a fitted effect of over 60% in size
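Complex of BAZ2B and biotin-H3K14Ac (50 nM apiece) forms over 30 min at RT, then faces library compounds up to 110 uM for another 30 min; AlphaScreen beads added, 20 min dark incubation, luminescence read.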
VDR inh: Inhibitors of the vitamin D receptor (VDR): qHTS. VDR-SRC2-3 peptide fluorescence polarization, 2 h. AID 504847, 2011. Vitamin D3 receptor (Homo sapiens), P11473. Potency, µM, inactives show max response, negative = inhibition, actives largely listed as inhibitors. actives 0.93% (n = 400,000); also: % is scaled to controls: 0 for no effect and ±100 for the full control effect
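Two reagent solutions held at 4 deg C in the dark were dispensed, compounds pinned at 23 nl, and the mixture incubated 2 h at room temperature. Read-out: fluorescence polarization of VDR–SRC2-3 peptide binding.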
PLK1 PBD block: qHTS for Inhibitors of PLK1-PDB (polo-like kinase 1 - polo-box domain): Primary Screen. Plk1 PBD binding of FITC phosphopeptide, fluorescence polarization. Serine/threonine-protein kinase PLK1 (Homo sapiens), P53350. Potency, µM, inactives show max response, negative = inhibition, most hits filed as inhibitors. AID 720504, 2013. actives 2.8% (n = 360,000); also: series mostly up to about 57 µM; % is scaled to controls: 0 for no effect and ±100 for the full control effect; nearly all actives have a fitted effect of over 65% in size
Target sequence (P53350 whole entry, looked up, the tested form may be a part): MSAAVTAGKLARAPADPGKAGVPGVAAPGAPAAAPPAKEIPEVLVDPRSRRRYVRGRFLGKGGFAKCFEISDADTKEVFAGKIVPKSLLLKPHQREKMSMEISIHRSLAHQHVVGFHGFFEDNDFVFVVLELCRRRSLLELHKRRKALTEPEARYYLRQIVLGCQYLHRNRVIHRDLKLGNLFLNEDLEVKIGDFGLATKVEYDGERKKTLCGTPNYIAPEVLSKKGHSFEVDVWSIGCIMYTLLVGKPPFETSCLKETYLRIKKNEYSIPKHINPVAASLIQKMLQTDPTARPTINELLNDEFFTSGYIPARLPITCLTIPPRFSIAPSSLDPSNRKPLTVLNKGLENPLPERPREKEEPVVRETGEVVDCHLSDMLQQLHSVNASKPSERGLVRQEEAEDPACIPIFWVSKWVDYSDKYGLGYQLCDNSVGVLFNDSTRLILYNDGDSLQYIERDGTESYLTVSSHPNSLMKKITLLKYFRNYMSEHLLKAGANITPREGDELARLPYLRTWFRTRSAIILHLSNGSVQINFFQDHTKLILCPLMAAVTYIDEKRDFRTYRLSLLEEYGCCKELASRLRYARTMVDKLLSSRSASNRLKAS
* = called active by the depositor; ? = inconclusive; · = no result given; [ ] = remark or other dose. Most compounds without a hit are left out; they make up all but 11% or so of the library. Calls follow the shape of the dose curve; as a rule, active = well fitted curve in the direction sought with a large enough effect; inconclusive = small, poorly fitted or top-dose-only effect, or another doubt; inactive = no such curve, though single readings can be large; an effect the other way counts as inactive or inconclusive. Potency is read from the fitted curve at half-maximal effect.

SMILES	HP1b binding inh	JMJD2A Tudor	G9a block	BAZ2B block	VDR inh	PLK1 PBD block
NC(=N\N=Cc1ccccc1)/C(N)=N/N=Cc1ccccc1	14%	-23%	·	·	-4%	-3%
CCOCCOc1cc(NCc2ccccc2)c2ncn(C(C)C)c2c1	14µM*	10µM*	·	·	-28%	1%
Cc1snc(SCc2ccc(F)cc2)c1C#N	133%	109%	49%	6%	-1%	?
COCCNC(=O)C(Cc1c[nH]c2ccccc12)NC(=O)OCc1ccccc1 (stereo not drawn)	66%	-18%	·	5%[0.457 µM]	5%	-7%
Cc1ccc(CNC(=O)c2ccc(S(=O)(=O)N3CCCCCC3)cc2)cc1	·	·	·	·	·	2%
Cc1ccc(S(=O)(=O)Nc2ccccc2CNc2ncc(Br)cc2Br)cc1	31%	-8%	18%[59 µM]	2%	-1%	-1%
Cc1ccc2[nH]c(=O)c3cc(C(=O)NC(C)C)sc3c2c1	36%[57 µM]	32µM*	-5%	-17%	-10%	?
COc1cc(C2/C(=C(\O)c3ccc4c(c3)OCCO4)C(=O)C(=O)N2Cc2ccco2)cc(OC)c1OC (stereo not drawn)	12%	-16%	50µM*	-36%	24%	-4%
COc1cc2c(cc1OC)C(c1ccc(F)cc1)N(c1ccccc1)C(=O)C2 (stereo not drawn)	20%	-16%	-33%[59 µM]	-11%	5%	·
COc1cccc(NC(=O)C(c2ccccc2)N2CCCC2)c1 (stereo not drawn)	5%	?	18%	-13%	-14%	-2%
CNCCCOc1cccc(Oc2ccccc2)c1	8%	1.6µM*	·	50µM*	8%	-2%
Cc1ccc(OCC(=O)N/N=C\c2cccn2C)c([N+](=O)[O-])c1	?	-25%	-11%	?	-3%	-9%
CCCCCCCCN=C1NC(=O)CS1	-6%	-10%	22µM*	6%	4%	?
c1ccc2cc(OCCCn3ccnc3)ccc2c1	?	4µM*	25µM*	50µM*	11%	-22%
Clc1ccc(CNc2nc(CN3CCOCC3)nc3scc(-c4ccccc4)c23)cc1	-21%	?	?	50µM*	-7%	3%
CC1(c2ccc(O)cc2)NC(=O)N(c2ccccc2)N1 (stereo not drawn)	23%	-3%	-6%	-4%	7%	-4%
Cc1ccc(C(=O)NC(=S)Nc2ccc(N3CCOCC3)cc2)cc1C	?	50µM*	?	20µM*	-21%	?
CC(C)C(=O)N1c2nc(C(C)C)nn2C2(CCCCC2)[C@@H]2CCCC[C@@H]21	34%	-14%	2%[59 µM]	1%	-9%	·
Cc1cc(Br)cn2c(Cc3ccccc3)c(-c3ccco3)nc12	·	·	·	·	·	-12%
CCOc1ccc(NC(=S)N(CCc2c(C)[nH]c3ccc(C)cc23)Cc2ccco2)cc1	-4%	?	71µM*	-6%	17%	-3%
Cc1ccc(C2CC(=O)Oc3ccc(O)cc32)cc1 (stereo not drawn)	·	·	11µM*	·	-22%	·
COc1ccc(Cc2nnc(SCC(=O)Nc3ccccc3C#N)o2)cc1	14%	-12%	43%	-5%	-7%	-10%
Cc1[nH]c2ccccc2c1C(=O)C(=O)N1CCN(c2ccccc2Cl)CC1	15%	?	26%[0.0925 µM]	16%	9%	-8%
COc1ccc(C(=O)OCC(=O)Nc2ccc3c(c2)OCO3)cc1S(=O)(=O)N1CCOCC1	48%	-6%	6%[0.501 µM]	-6%	-9%	-8%
COc1ccc(CN2CCNC(=O)C2CC(=O)N(C)C2CCCCC2)cc1OC (stereo not drawn)	·	·	·	·	·	-3%
SMILES	HP1b binding inh	JMJD2A Tudor	G9a block	BAZ2B block	VDR inh	PLK1 PBD block
O=C(CN1C(=O)/C(=C\c2ccco2)SC1=S)Nc1ccc(O)cc1C(=O)O	22%	5%	-3%[0.0925 µM]	40µM*	-13%	17µM*
COc1ccc(-c2ccc(OC)c([C@H]3[C@H]4C=CC[C@@H](C)[C@@H]4C(=O)N3Cc3ccccc3)c2)cc1OC	-18%	40µM*	-16%[59 µM]	-33%	-26%	?
CC(C)c1nn2c(=O)cc(COC(=O)c3ccccc3NC(=O)c3cccs3)nc2s1	45%	4%	-3%[12.7 µM]	-2%	8%	·
c1cnc2ccc3ncccc3c2c1	54%	-7%[11.4 µM]	?	-17%	-14%	-4%
Cn1c(=O)c2c(nc(Oc3ccccc3N)n2C)n(C)c1=O	20%	-13%	-2%	-10%	2%	-4%
COC(=O)NC(NC(=S)Nc1ccccc1OC)C(Cl)(Cl)Cl (stereo not drawn)	41%	-12%	16µM*	7%	0%	-1%
CCc1ccc2c(c1)NC(c1ccc(OC)cc1)=NC(c1ccncc1)=N2	?	50µM*	-8%[59 µM]	?	-7%	·
CN(C(=O)CC1C(=O)NCCN1Cc1ccc(F)c(F)c1)C1CCCCC1 (stereo not drawn)	18%	-8%	45µM*	-15%	3%	-5%
COCCn1c(-c2ccc(Br)cc2)nc2oc3cc(OC)ccc3c(=O)c2c1=O	43%	-6%	?	-16%	-24%	-2%
CC(O)CNCCCCOc1ccc(OCc2ccccc2)cc1 (stereo not drawn)	12%	-22%	15%[59 µM]	?	1%	4%
CCc1c(C)sc(NC(=O)C2CCCCC2C(=O)O)c1C(N)=O (stereo not drawn)	?	?	?	-29%	79µM*	?
Cc1ccnc(SCc2ccc(C(=O)O)cc2)n1	32%	?	·	-4%	-22%	12µM*
CCOc1nc(Nc2ccccc2F)nc(OCC)n1	30%	-3%	8%	1%	-8%	-15%
COc1ccc(OC)c(S(=O)(=O)Nc2ccc(O)c(Sc3ncn[nH]3)c2)c1	8%	?	7.9µM*	?	3%	-10%
C=CCCCCCCCCCCCC(O)CC(O)CO (stereo not drawn) (tested in a mixture with another compound)	·	·	-39%[2.33 µM]	·	-4%	·
COC(CN(C)C(=O)C1CCC(CNS(=O)(=O)c2ccc(C)cc2)CC1)OC (stereo not drawn)	30%	-32%	-1%[0.501 µM]	-5%	-13%	21µM*
Cc1ccc2nc(-c3ccc(NC(=O)c4ccco4)cc3)[nH]c2c1	-20%	-34%	28µM*	-16%	37%	-2%
